Experimental findings from PubChem BioAssay AID652071 (NMMLSC, 2013) are described below.

The source made the active and inactive calls. How the calls were made is not given here.

This assay is described as follows: yeast cytosolic pH changes via V-ATPase – S. cerevisiae, pHLuorin, powder set 4, dose response (AID 652071).

As to `CC(=O)N1CCN(c2ccccc2NC(=O)c2cncc(C)n2)CC1`, the outcome was inactive.

As to `COCc1ccc(C(=O)Nc2ccccc2N2CCCCC2)o1`, the molecule was classed as inactive.

For `Cc1ccc(C(=O)Nc2ccccc2N2CCN(C)CC2)o1`, the call was inactive.

Consider `O=C(Nc1ccccc1N1CCCCC1)c1cccc(Cl)n1`, for which the molecule was classed as inactive.

Turning to `CN(C)S(=O)(=O)c1cccc(C(=O)Nc2ccccc2N2CCCCC2)c1`, the molecule was called inactive.

For the molecule `COCc1ccc(C(=O)Nc2ccccc2N2CCN(C(C)=O)CC2)o1`, the call was inactive.

Consider `CC(=O)N1CCN(c2ccccc2NC(=O)c2ccc(CN(C)C)o2)CC1`, for which the result was inactive.

As for `CN(C)Cc1cccc(C(=O)Nc2ccccc2N2CCCCC2)c1`, the outcome was inactive.

With `CN1CCN(c2ccccc2NC(=O)c2cc(C#N)ccn2)CC1`, the result was inactive.

As for `Cc1ccnc(C(=O)Nc2ccccc2N2CCN(C)CC2)c1`, the call was inactive.

With `CN1CCN(c2ccccc2NC(=O)c2ccc(C(C)(C)C)o2)CC1`, the outcome was inactive.

Turning to `COCc1cccc(C(=O)Nc2ccccc2N2CCN(C)CC2)c1`, the molecule was called inactive.

For the molecule `CC(=O)N1CCN(c2ccccc2NC(=O)c2cccc(CS(C)(=O)=O)c2)CC1`, the call was inactive.

Consider `CN1CCN(c2ccccc2NC(=O)c2ccc(S(C)(=O)=O)o2)CC1`, for which the result was inactive.

As for `Cc1cccc(C(=O)Nc2ccccc2N2CCN(C)CC2)n1`, the molecule was called inactive.

Regarding `CN1CCN(c2ccccc2NC(=O)c2cccc(CC#N)c2)CC1`, the molecule was called inactive.

On to `O=C(Nc1ccccc1N1CCOCC1)c1ccc(Cl)o1`, for which the outcome was inactive.

With `CC(=O)N1CCN(c2ccccc2NC(=O)c2cccc(C#N)c2)CC1`, the call was inactive.

As to `CN1CCN(c2ccccc2NC(=O)c2ccc(-c3ccccc3)o2)CC1`, the result was inactive.
